Measured values published in PubChem BioAssay.
Unmarked numbers belong to inactive results. Activity calls are given as the source filed them.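 How the source made its calls, unless noted: active means compound whose remaining NAD level is above about 45 nM (limit read from the data); inactive means the rest.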

Target: NAD(+) hydrolase SARM1 (Homo sapiens) (UniProt Q6SZW1)
Assay: blocking NAD cleavage by SARM1 SAM-TIR – cell lysate, NAD-Glo luminescence (AID 1508614);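 further: higher remaining NAD means stronger inhibition of SARM1 NADase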
Details: SAM-TIR HEK293T lysate NADase, at 1 µM, stronger effect = higher value

Sequence of NAD(+) hydrolase SARM1 (Homo sapiens) (Q6SZW1 whole entry, looked up): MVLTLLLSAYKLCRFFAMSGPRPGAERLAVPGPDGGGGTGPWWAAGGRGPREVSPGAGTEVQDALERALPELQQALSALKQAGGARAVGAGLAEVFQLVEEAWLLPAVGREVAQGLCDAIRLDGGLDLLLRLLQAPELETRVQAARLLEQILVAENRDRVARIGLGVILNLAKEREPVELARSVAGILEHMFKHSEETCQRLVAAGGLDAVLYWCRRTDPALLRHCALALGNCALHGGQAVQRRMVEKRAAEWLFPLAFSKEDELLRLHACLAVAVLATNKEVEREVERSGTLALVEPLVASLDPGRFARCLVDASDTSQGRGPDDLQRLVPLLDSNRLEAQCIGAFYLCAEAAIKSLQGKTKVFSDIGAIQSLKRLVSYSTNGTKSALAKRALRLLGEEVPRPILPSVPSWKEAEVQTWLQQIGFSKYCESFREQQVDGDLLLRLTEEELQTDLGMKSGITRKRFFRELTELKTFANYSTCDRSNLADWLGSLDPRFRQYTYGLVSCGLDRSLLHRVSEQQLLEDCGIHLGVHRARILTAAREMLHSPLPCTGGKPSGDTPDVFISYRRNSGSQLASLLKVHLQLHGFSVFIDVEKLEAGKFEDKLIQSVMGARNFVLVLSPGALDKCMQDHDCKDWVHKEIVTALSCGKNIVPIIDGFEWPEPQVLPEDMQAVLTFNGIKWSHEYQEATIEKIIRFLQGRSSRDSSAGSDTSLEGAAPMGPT

| SMILES | remaining NAD [nM] |
| --- | --- |
| Cc1ccnc(NS(=O)(=O)c2ccc(N)cc2)n1 | 10 |
| Cc1c(NC(C)C)c(=O)n(-c2ccccc2)n1C | 10 |
| COc1ccc(C(=O)c2ccccc2)c(O)c1 | 10 |
| CCCCC1C(=O)N(c2ccccc2)N(c2ccc(O)cc2)C1=O (stereo not drawn) | 10 |
| NC[C@H]1O[C@H](O[C@H]2[C@H](O)[C@@H](O[C@H]3O[C@H](CO)[C@@H](O)[C@H](N)[C@H]3O)[C@H](N)C[C@@H]2N)[C@H](N)[C@@H](O)[C@@H]1O | 10 |
| Cc1c(NC(=O)c2cccnc2)c(=O)n(-c2ccccc2)n1C | 10 |
| COc1ccc(C(=O)CC(=O)c2ccc(C(C)(C)C)cc2)cc1 | 10 |
| CC(NCCC(c1ccccc1)c1ccccc1)c1ccccc1 (stereo not drawn) | 10 |
| CCN(CC)CCOC(=O)C(c1ccccc1)c1ccccc1 | 10 |
| CC(=O)O[C@]1(C(C)=O)CC[C@H]2[C@@H]3C=C(Cl)C4=CC(=O)CC[C@]4(C)[C@H]3CC[C@@]21C | 10 |
| Cc1cc2nc3c(=O)[nH]c(=O)nc-3n(C[C@H](O)[C@H](O)[C@H](O)CO)c2cc1C | 10 |
| CCN(CC)CCOC(=O)C(Cc1cccc2ccccc12)CC1CCCO1 (stereo not drawn) | 10 |
| Nc1ccc(S(=O)(=O)Nc2nccs2)cc1 | 10 |
| NC(=O)NC1NC(=O)NC1=O (stereo not drawn) | 10 |
| Oc1ccc(Cl)c2cccnc12 | 10 |
| O=c1oc2cc(O)ccc2s1 | 10 |
| O=C(O)c1ccccc1OP(=O)(O)O | 10 |
| NC(N)=NS(=O)(=O)c1ccc(N)cc1 | 10 |
| CCC(=O)O[C@H]1[C@H](O[C@@H]2[C@@H](C)[C@H](O[C@H]3C[C@@](C)(OC)[C@@H](O)[C@H](C)O3)[C@@H](C)C(=O)O[C@H](CC)[C@@](C)(O)[C@H](O)[C@@H](C)C(=O)[C@H](C)C[C@@]2(C)O)O[C@H](C)C[C@@H]1N(C)C | 10 |
| CCN(CC)CCNC(=O)COc1ccc(OC)cc1 | 10 |

| SMILES | remaining NAD [nM] |
| --- | --- |
| Cc1ccc2c(Cl)cc(Cl)c(O)c2n1 | 10 |
| CC(=O)Nc1ccccc1 | 10 |
| CC(=O)OCC(=O)[C@@]1(O)[C@H](C)C[C@H]2[C@@H]3CCC4=CC(=O)C=C[C@]4(C)[C@@]3(F)[C@@H](O)C[C@@]21C | 10 |
| CCC[C@H](N[C@@H](C)C(=O)N1[C@H](C(=O)O)C[C@@H]2CCCC[C@@H]21)C(=O)OCC | 10 |
| NCC1CCC(C(=O)O)CC1 (stereo not drawn) | 10 |
| CN(C)CCOC(=O)C(c1ccccc1)C1(O)CCCC1 (stereo not drawn) | 10 |
| Oc1ccc(Cl)cc1Cc1cc(Cl)ccc1O | 10 |
| OC[C@H]1O[C@@H](O[C@@H]2[C@@H](CO)O[C@](O)(CO)[C@H]2O)[C@H](O)[C@@H](O)[C@H]1O | 10 |
| Cc1cc(NC(=O)C2=C(O)c3ccccc3S(=O)(=O)N2C)no1 | 10 |
| CCN(CC)C(=O)c1cccc(C)c1 | 10 |
| CC(=O)NO | 10 |
| Cc1ccc(C(=O)C(C)CN2CCCCC2)cc1 (stereo not drawn) | 10 |
| O=C(O)c1ccc(S(=O)(=O)N(Cl)Cl)cc1 | 10 |
| Cc1c(Nc2ncccc2C(=O)O)cccc1C(F)(F)F | 10 |
| COc1ccc(CCN(C)CCCC(C#N)(c2ccc(OC)c(OC)c2)C(C)C)cc1OC (stereo not drawn) | 10 |
| Cc1cc(C)nc(NS(=O)(=O)c2ccc(N)cc2)n1 | 10 |
| N=C(N)N | 10 |
| CN1CCOC(c2ccccc2)c2ccccc2C1 (stereo not drawn) | 10 |
| Cc1cc(CC(=O)O)n(C)c1C(=O)c1ccc(Cl)cc1 | 10 |

Target: Mitogen-activated protein kinase 7 (Homo sapiens) (UniProt Q13164)
Sequence (Q13164 whole entry, looked up, the tested form may be a part): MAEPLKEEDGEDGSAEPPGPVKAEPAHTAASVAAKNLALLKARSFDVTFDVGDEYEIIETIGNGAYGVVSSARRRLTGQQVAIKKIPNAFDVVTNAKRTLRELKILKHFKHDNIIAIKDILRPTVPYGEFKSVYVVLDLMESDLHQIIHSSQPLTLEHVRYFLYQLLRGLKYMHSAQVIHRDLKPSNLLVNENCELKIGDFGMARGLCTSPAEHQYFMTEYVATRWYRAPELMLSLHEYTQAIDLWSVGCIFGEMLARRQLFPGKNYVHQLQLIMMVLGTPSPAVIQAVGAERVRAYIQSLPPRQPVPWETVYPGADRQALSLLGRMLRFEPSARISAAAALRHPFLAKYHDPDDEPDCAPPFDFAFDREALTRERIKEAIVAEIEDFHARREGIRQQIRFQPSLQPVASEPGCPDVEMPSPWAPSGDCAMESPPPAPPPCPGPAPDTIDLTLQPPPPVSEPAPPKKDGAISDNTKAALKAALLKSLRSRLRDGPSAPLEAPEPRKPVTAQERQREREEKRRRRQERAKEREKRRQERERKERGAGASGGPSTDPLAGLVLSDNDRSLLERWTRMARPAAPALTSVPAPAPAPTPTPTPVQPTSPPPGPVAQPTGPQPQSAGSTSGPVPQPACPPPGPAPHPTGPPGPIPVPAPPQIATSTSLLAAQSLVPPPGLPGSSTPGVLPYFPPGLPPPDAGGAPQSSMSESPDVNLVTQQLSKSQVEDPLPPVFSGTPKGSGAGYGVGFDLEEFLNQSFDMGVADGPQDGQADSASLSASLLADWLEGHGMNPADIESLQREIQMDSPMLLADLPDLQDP
Assay: Gal4-ERK5 driven luciferase induction – cell-based, HTS, primary screen (AID 1508626;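 active means luciferase signal above three times the same-plate solvent-only control wells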;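 further: luciferase driven by Gal4-ERK5 fusion binding five Gal4 sites before minimal TATA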)
Details: HeLa Gal4-ERK5 transactivation, 18 h, at 5 µM, stronger effect = higher value

| SMILES | luciferase signal |
| --- | --- |
| Cc1ccnc(NS(=O)(=O)c2ccc(N)cc2)n1 | 68 AU |
| Cc1c(NC(C)C)c(=O)n(-c2ccccc2)n1C | 56 AU |
| COc1ccc(C(=O)c2ccccc2)c(O)c1 | 36 AU |
| CCCCC1C(=O)N(c2ccccc2)N(c2ccc(O)cc2)C1=O (stereo not drawn) | 144 AU |
| NC[C@H]1O[C@H](O[C@H]2[C@H](O)[C@@H](O[C@H]3O[C@H](CO)[C@@H](O)[C@H](N)[C@H]3O)[C@H](N)C[C@@H]2N)[C@H](N)[C@@H](O)[C@@H]1O | 76 AU |
| Cc1c(NC(=O)c2cccnc2)c(=O)n(-c2ccccc2)n1C | 56 AU |
| COc1ccc(C(=O)CC(=O)c2ccc(C(C)(C)C)cc2)cc1 | 44 AU |
| CC(NCCC(c1ccccc1)c1ccccc1)c1ccccc1 (stereo not drawn) | 36 AU |
| CCN(CC)CCOC(=O)C(c1ccccc1)c1ccccc1 | 84 AU |
| CC(=O)O[C@]1(C(C)=O)CC[C@H]2[C@@H]3C=C(Cl)C4=CC(=O)CC[C@]4(C)[C@H]3CC[C@@]21C | 76 AU |
| Cc1cc2nc3c(=O)[nH]c(=O)nc-3n(C[C@H](O)[C@H](O)[C@H](O)CO)c2cc1C | 80 AU |
| CCN(CC)CCOC(=O)C(Cc1cccc2ccccc12)CC1CCCO1 (stereo not drawn) | 36 AU |
| Nc1ccc(S(=O)(=O)Nc2nccs2)cc1 | 84 AU |
| NC(=O)NC1NC(=O)NC1=O (stereo not drawn) | 72 AU |
| Oc1ccc(Cl)c2cccnc12 | 60 AU |
| O=c1oc2cc(O)ccc2s1 | 56 AU |
| O=C(O)c1ccccc1OP(=O)(O)O | 60 AU |
| NC(N)=NS(=O)(=O)c1ccc(N)cc1 | 188 AU |
| CCC(=O)O[C@H]1[C@H](O[C@@H]2[C@@H](C)[C@H](O[C@H]3C[C@@](C)(OC)[C@@H](O)[C@H](C)O3)[C@@H](C)C(=O)O[C@H](CC)[C@@](C)(O)[C@H](O)[C@@H](C)C(=O)[C@H](C)C[C@@]2(C)O)O[C@H](C)C[C@@H]1N(C)C | 180 AU (active) |
| CCN(CC)CCNC(=O)COc1ccc(OC)cc1 | 72 AU |

| SMILES | luciferase signal |
| --- | --- |
| Cc1ccc2c(Cl)cc(Cl)c(O)c2n1 | 32 AU |
| CC(=O)Nc1ccccc1 | 60 AU |
| CC(=O)OCC(=O)[C@@]1(O)[C@H](C)C[C@H]2[C@@H]3CCC4=CC(=O)C=C[C@]4(C)[C@@]3(F)[C@@H](O)C[C@@]21C | 120 AU |
| CCC[C@H](N[C@@H](C)C(=O)N1[C@H](C(=O)O)C[C@@H]2CCCC[C@@H]21)C(=O)OCC | 156 AU |
| NCC1CCC(C(=O)O)CC1 (stereo not drawn) | 44 AU |
| CN(C)CCOC(=O)C(c1ccccc1)C1(O)CCCC1 (stereo not drawn) | 104 AU |
| Oc1ccc(Cl)cc1Cc1cc(Cl)ccc1O | 72 AU |
| OC[C@H]1O[C@@H](O[C@@H]2[C@@H](CO)O[C@](O)(CO)[C@H]2O)[C@H](O)[C@@H](O)[C@H]1O | 16 AU |
| Cc1cc(NC(=O)C2=C(O)c3ccccc3S(=O)(=O)N2C)no1 | 72 AU |
| CCN(CC)C(=O)c1cccc(C)c1 | 68 AU |
| CC(=O)NO | 52 AU |
| Cc1ccc(C(=O)C(C)CN2CCCCC2)cc1 (stereo not drawn) | 40 AU |
| O=C(O)c1ccc(S(=O)(=O)N(Cl)Cl)cc1 | 48 AU |
| Cc1c(Nc2ncccc2C(=O)O)cccc1C(F)(F)F | 44 AU |
| COc1ccc(CCN(C)CCCC(C#N)(c2ccc(OC)c(OC)c2)C(C)C)cc1OC (stereo not drawn) | 96 AU |
| Cc1cc(C)nc(NS(=O)(=O)c2ccc(N)cc2)n1 | 36 AU |
| N=C(N)N | 44 AU |
| CN1CCOC(c2ccccc2)c2ccccc2C1 (stereo not drawn) | 120 AU |
| Cc1cc(CC(=O)O)n(C)c1C(=O)c1ccc(Cl)cc1 | 96 AU |
